Potency and affinity values are given separately. Values without a mark were called inactive.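 Rule for the calls: active = absorbance falls by 30% or more versus neutral controls, with a potency fitted within twice the top valid dose; inconclusive = no clear call, values can overlap the other calls; inactive = change opposite to expected direction, plus the rest.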

For the assay, the target named is Protein disulfide-isomerase (Homo sapiens) (UniProt P07237). Kind of assay: PDI inhibitors, insulin aggregation turbidity, dose response, biochemical, absorbance, cherry-picked samples (AID 602350).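 Note: 0% = neutral controls and -100% = rutin hydrate positive control wells.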 As to conditions: recombinant PDI insulin aggregation, absorbance 650 nm, 90 min; series mostly up to 19.5 µM; activity change, negative = inhibition: at the top concentration.
Chain of Protein disulfide-isomerase (Homo sapiens) (P07237 whole entry, looked up): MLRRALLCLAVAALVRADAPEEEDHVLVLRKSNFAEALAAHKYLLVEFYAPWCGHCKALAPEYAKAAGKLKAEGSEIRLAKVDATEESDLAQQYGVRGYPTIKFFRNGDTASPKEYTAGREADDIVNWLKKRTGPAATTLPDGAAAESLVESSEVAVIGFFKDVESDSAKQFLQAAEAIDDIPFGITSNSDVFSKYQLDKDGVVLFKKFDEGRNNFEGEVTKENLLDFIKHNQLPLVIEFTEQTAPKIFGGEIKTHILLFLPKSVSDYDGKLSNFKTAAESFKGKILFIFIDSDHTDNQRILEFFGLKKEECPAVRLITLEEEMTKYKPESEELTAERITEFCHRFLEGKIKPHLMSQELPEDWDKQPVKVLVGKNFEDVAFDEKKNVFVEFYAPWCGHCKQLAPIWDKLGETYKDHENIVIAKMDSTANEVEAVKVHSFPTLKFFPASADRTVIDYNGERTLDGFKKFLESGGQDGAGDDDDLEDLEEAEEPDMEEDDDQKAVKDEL
In the case of `CCc1nc2ccc(C(=O)N(CC)CC(=O)Nc3c(F)cccc3F)cc2nc1CC`, the “activity change, negative = inhibition” value is 24.8%.

Take `CCOC(=O)c1c(CN2CCN(C)CC2)n(C)c2cc(Br)c(OC)cc12`: the “activity change, negative = inhibition” value is -0.959%.

Consider `CCOC(=O)C1(CCOc2ccccc2)CCN(Cc2ccc(OC)cc2)CC1`, for which the “activity change, negative = inhibition” value is 0.844%.

Consider `CCOC(=O)C1(CC2CC2)CCN(Cc2cc(Cl)c(O)c(OC)c2)CC1`, for which the “activity change, negative = inhibition” value is 3.48%.

For `CC1CCCN(c2cc3c(cc2[N+](=O)[O-])C(=O)N(c2ccccc2)C3=O)C1` (stereo not given), the “activity change, negative = inhibition” value was 1.27%.

On to `COc1cccc(-n2ccnc2SCC(=O)Nc2cc(OC)ccc2OC)c1`, for which the “activity change, negative = inhibition” value was 6.09%.

Turning to `O=C(c1ccc(S(=O)(=O)N2CCCCC2)cc1)N1CCN(Cc2ccc3c(c2)OCO3)CC1`, the “activity change, negative = inhibition” value is 33%.

Take `CCOC(=O)C1(Cc2ccc(O)cc2)NC(c2ccccc2F)C2C(=O)N(C)C(=O)C21` (stereo not given): the “activity change, negative = inhibition” value is -45.6%.

Consider `Cc1cc(C)c(C)c(S(=O)(=O)N2CCC(C(=O)N(C)Cc3nc4ccccc4c(=O)[nH]3)CC2)c1C`, for which the “activity change, negative = inhibition” value is -2.56%.

As for `C[C@H](CO)N1C[C@H](C)[C@@H](CN(C)Cc2ccccc2)Oc2ccc(NC(=O)Nc3ccccc3)cc2CC1=O`, the “activity change, negative = inhibition” value is -16.7%.

With `CCc1ccc2[nH]c(=O)c(CN(Cc3ccccc3OC)Cc3nnnn3Cc3ccco3)cc2c1`, the “activity change, negative = inhibition” value is 6.81%.

For `CCCNC(=O)c1cccc(COc2ccccc2OC)c1`, the “activity change, negative = inhibition” value was -48.7%.

With `CCC(=O)N1CCc2cc(S(=O)(=O)CCC(=O)NCc3ccco3)ccc21`, the “activity change, negative = inhibition” value was 0.455%.

`C[C@H]1CN([C@@H](C)CO)C(=O)Cc2cc(NC(=O)Nc3ccccc3)ccc2O[C@@H]1CN(C)Cc1ccccc1`: the “activity change, negative = inhibition” value was -20.7%.

As for `COc1cccc(/C=C2\CCCCC2=O)c1`, the “activity change, negative = inhibition” value is 2.74%.

As to `O=C(NCCCN1CCOCC1)C(Sc1ccccc1)c1ccccc1` (stereo not given), the “activity change, negative = inhibition” value was 5.78%.

Consider `COc1ccc(N(Cc2cc3cc(OC)ccc3[nH]c2=O)C(=O)C2CCCO2)cc1` (stereo not given), for which the “activity change, negative = inhibition” value was 4.45%.

For the molecule `Cc1cccc(NC(=S)NCC23C=CC(O2)C2C(=O)N(c4ccc(Cl)cc4)C(=O)C23)c1` (stereo not given), the “activity change, negative = inhibition” value is 19.5%.

`CC(C)N1CCCC(C)(C(=O)Nc2nc3ccccc3n2C)C1` (stereo not given): the “activity change, negative = inhibition” value is 3.76%.

As for `Cc1ccc(-n2ncc3c(=O)[nH]c(SCC(=O)N4CCCc5ccccc54)nc32)cc1`, the “activity change, negative = inhibition” value is 2.04%.

`O=c1cc(CSc2nnnn2-c2ccc(O)cc2)nc2sccn12`: the “activity change, negative = inhibition” value was -21.6%.

On to `CN(C)CCCN(C(=O)c1ccc(S(=O)(=O)N2CCCc3ccccc32)cc1)c1nc2ccc(F)cc2s1`, for which the “activity change, negative = inhibition” value was -10.6%.

As for `O=C(NN1CC(C(=O)OCc2ccccc2F)CC1=O)c1ccccc1` (stereo not given), the “activity change, negative = inhibition” value is -0.039%.

In the case of `O=C(Nc1cccc(S(=O)(=O)Nc2ccc(SC(F)F)cc2)c1)C1CCC1`, the “activity change, negative = inhibition” value is -18.6%.

Take `Cc1cc(NC(=O)COC(=O)C2CC(=O)N(c3ccccc3)C2)no1` (stereo not given): the “activity change, negative = inhibition” value is 8.6%.

For the molecule `O=C(NCc1ccncc1)Nc1cc(Cl)ccc1Cl`, the “activity change, negative = inhibition” value was -6.29%.

As to `CC(=O)N(C)C1(c2nnnn2CCOC(=O)Nc2ccc(Cl)cc2)CCCCC1`, the “activity change, negative = inhibition” value is -1.62%.

Regarding `COc1ccc(C2c3ccc(O)cc3Oc3ncn(CCCO)c(=N)c32)cc1` (stereo not given), the “activity change, negative = inhibition” value was -24.8%.

`CN(C)S(=O)(=O)c1ccc(C(=O)Nc2ccc3nc(N4CCOCC4)sc3c2)cc1`: the “activity change, negative = inhibition” value was 4.06%.

Take `O=C(NC(Cc1c[nH]c2ccccc12)C(=O)N/N=C/c1cccnc1)c1cccs1` (stereo not given): the “activity change, negative = inhibition” value was -3.98%.

With `Cc1[nH][nH]c(=O)c1C(c1c(C)[nH][nH]c1=O)c1cn(Cc2ccccc2Cl)c2ccccc12`, the “activity change, negative = inhibition” value was 7.21%.

For `Cc1nnc(N/N=C/c2ccc(-c3ccccc3F)o2)n1N`, the “activity change, negative = inhibition” value is 0.128%.

Regarding `CN(c1ccccc1)S(=O)(=O)c1cc(C(=O)N2CCN(c3ncccn3)CC2)ccc1Cl`, the “activity change, negative = inhibition” value is 10.7%.

With `CCOC(=O)c1c(CN(C)C)n(-c2ccccc2)c2cc(Br)c(O)cc12`, the “activity change, negative = inhibition” value is -18.2%.

Take `COc1ccc(/C(C)=N/NC(=O)CNC(=O)c2cccs2)cc1`: the “activity change, negative = inhibition” value was 30.1%.

Take `C[C@@H]1CN([C@@H](C)CO)C(=O)Cc2cc(NC(=O)Nc3ccccc3)ccc2O[C@@H]1CN(C)Cc1ccccc1`: the “activity change, negative = inhibition” value was -3.98%.

`CCOC(=O)c1cc(S(=O)(=O)N2CCN(C(=O)OCC)CC2)cn1C`: the “activity change, negative = inhibition” value is 11.8%.

In the case of `COc1ccc(Cl)cc1NC(=O)COC(=O)C1CC1`, the “activity change, negative = inhibition” value is 13%.

Regarding `O=C(Cn1nnc2ccccc21)OCC(=O)c1ccccc1`, the “activity change, negative = inhibition” value is 13.7%.

Consider `CCOc1ccc2[nH]c(=O)c(CN(CCO)C(=O)CC)cc2c1`, for which the “activity change, negative = inhibition” value was -1.98%.
